The experiment relates to Wnt5a (protein binding on small-molecule microarray). Description: small molecules binding Wnt5a protein – biophysical, small-molecule microarray, 635/667 nm fluorescence, primary screen (AID 1142).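 Also: fluorescence read at 667 nm with signal to noise per printed feature.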 Particulars: 635 nm fluorescence, higher = more signal.
On to `C=CCC(OC(C)=O)[C@@H]1[C@@H](N(Cc2cccc3ccccc23)C(=O)c2cccc3ccccc23)c2cc(OCCCO)ccc2N1C(=O)c1ccc2ccccc2n1` (stereo partly specified), for which the composite z-score is -0.0721.

`COc1ccc(C(O)C2C=CC3C(=O)NC(=O)C3N2Nc2ccccn2)cc1OCc1ccccc1` (stereo unspecified) registered a composite z-score of -0.125.

Take `CCCN1C(=O)[C@@]2(CCC(=O)OC(C)(C)C)N=C(c3ccc(OCCCO)cc3)O[C@H]2c2ccccc21`: the composite z-score amounted to 0.399.

Turning to `COc1cccc(C(=O)O[C@H]2CC[C@]3(C)C4=C(CCC3C2(C)C)[C@]2(C)CC[C@H]([C@H](C)CCCC(C)C)[C@@]2(C)CC4)c1` (stereo partly specified), the composite z-score came to 0.0406.

`COc1cc2c(cc1OC)CN(C(=O)[C@@H]1[C@H]3C(=O)O[C@H](c4ccccc4)[C@H](c4ccccc4)N3[C@H](c3ccccc3OCCO)[C@@]13C(=O)Nc1ccc(C#CCNC(N)=O)cc13)CC2` yielded a composite z-score of 0.38.

In the case of `CN(C)CCCCNC(=O)[C@H]1C[C@H]2C(=O)N[C@@H](Cc3ccccc3)C(=O)N2[C@H]1c1ccc(O)cc1`, the composite z-score was determined as 0.335.

Molecule `COc1ccc(CCN2C(=O)[C@@]3(Cc4ccccc42)c2ccccc2C(=O)N(Cc2ccccc2Cl)[C@H]3c2ccc(CO)cc2)cc1` registered a composite z-score of -0.0887.

`CCCCCCCCCCC(O)C1C=CC2C(=O)N(Cc3ccccc3)C(=O)C2N1n1cnnc1` (stereo unspecified) displayed a composite z-score of 0.418.

The molecule `COCCOC(=O)N1C(=O)[C@@]2(c3cc(C#CCC(C(=O)OC)C(=O)OC)ccc31)[C@H](C(=O)N1CCN(c3ncccn3)CC1)[C@H]1C(=O)O[C@H](c3ccccc3)[C@H](c3ccccc3)N1[C@@H]2c1ccc(OCCO)cc1` returned a composite z-score of 0.148.

Turning to `C=C(COC)C(=O)CC[C@@H](OC(=O)c1cccnc1)c1ccc(CO)o1`, the composite z-score is 0.345.

`C=C[C@@H](COC(C)=O)N(Cc1ccc([N+](=O)[O-])cc1)S(=O)(=O)c1ccc(Br)cc1` yielded a composite z-score of 0.191.

With `O=C1O[C@@H](c2ccccc2)[C@@H](c2ccccc2)N2[C@@H](c3ccc(O)cc3)[C@]3(C(=O)Nc4ccc(C#CC5(O)CCCCCC5)cc43)[C@@H](C(=O)N3CCCCCCC3)[C@H]12`, the composite z-score was determined as 1.74.

As for `COC(=O)C[C@@H]1C[C@H](C)[C@]2(O1)C(=O)N(Cc1ccccc1)c1ccc(NC(C)=O)cc12`, the composite z-score came to 0.739.

`CC(C)(C)N1CC=CC23O[C@@H]4C=CCOC(=O)[C@@H]4[C@H]2C(=O)N(CCCCCO)[C@@H]3C1=O` (stereo partly specified) registered a composite z-score of -0.248.

As for `C=CCN1C(=O)[C@]2(O[C@H](CCO)[C@@H]([Si](C)(C)c3ccc(OC)cc3)[C@@H]2C)c2cc(NC(=O)[C@H](C)O)ccc21`, the composite z-score is 0.276.

Turning to `C=CC(=C)C1=CCO[C@@H]1[C@H]1CCCN1S(=O)(=O)c1ccccc1[N+](=O)[O-]`, the composite z-score is 0.224.

For `COc1ccc(NN2C(C(O)c3ccc(OC)c(OCc4ccccc4)c3)C=CC3C(=O)N(C4CCCCC4)C(=O)C32)cc1` (stereo unspecified), the composite z-score was 0.285.

Molecule `[N-]=[N+]=NCc1ccccc1[C@@H]1OC(c2ccc(OCCCO)cc2)=N[C@]1(Cc1ccccc1)C(=O)N1CCCCC1` registered a composite z-score of 0.663.

Consider `CC(C)(C)N1CC=CC23O[C@@H]4/C=C\CCCOC(=O)C4[C@H]2C(=O)N(CCO)[C@@H]3C1=O` (stereo partly specified), for which the composite z-score worked out at 0.501.

`O=C1O[C@H](c2ccccc2)[C@H](c2ccccc2)N2[C@H]1[C@@H](C(=O)O)[C@]1(C(=O)Nc3ccc(C#CC4=CCCCC4)cc31)[C@H]2c1ccc(OCCO)cc1`: the composite z-score amounted to 1.04.

`COC(=O)C[C@H]1O[C@]2(C(=O)N(Cc3ccccc3)c3ccc(NC(C)=O)cc32)[C@@H](C)[C@@H]1[Si](C)(C)c1ccc(OC)cc1` displayed a composite z-score of 0.0998.

As to `CC(C)CNC(=O)[C@@H]1c2ccccc2C(=O)N(Cc2cc(C(F)(F)F)cc(C(F)(F)F)c2)[C@H]1c1ccc(CO)cc1`, the composite z-score was -0.0674.

`COc1ccccc1CN1C(=O)c2ccccc2[C@@H](C(=O)NCCN2CCOCC2)[C@@H]1c1ccc(CO)cc1` showed a composite z-score of 0.274.

On to `NCCCCCCNC(=O)[C@H]1C[C@H]2C(=O)NCC(=O)N2[C@H]1c1cccc(OCCO)c1`, for which the composite z-score is 0.363.

In turn, `COCCOC(=O)N1C(=O)[C@@]2(c3ccccc31)[C@H](C(=O)NC[C@H](O)c1ccccc1)[C@H]1C(=O)O[C@H](c3ccccc3)[C@H](c3ccccc3)N1[C@@H]2c1ccc(OCCO)cc1` yielded a composite z-score of 0.788.

`CC(C)N1CC=CC23O[C@@H]4C=CCOC(=O)[C@@H]4[C@H]2C(=O)N(CCO)[C@@H]3C1=O` (stereo partly specified): the composite z-score was -0.967.

The molecule `COC(=O)[C@@]1(Cc2ccccc2)[C@H]2c3cc(C(=O)N4CCCC4)n(C)c3C[C@H]2CN1C(=O)c1ccccc1` returned a composite z-score of 0.0131.

With `O=C1[C@]2(CO)C=C(Br)[C@@H](C[C@@H]2c2ccccc2)[C@@]12CO2`, the composite z-score is -0.165.

The molecule `CCCCC(O)C1C=CC2C(=O)N(C3CCCCC3)C(=O)C2N1Nc1ccc(OC)cc1` (stereo unspecified) gave a composite z-score of 0.177.

Molecule `COc1ccc(C(O)C2C=CC3C(=O)N(c4ccccc4)C(=O)C3N2Nc2ccc([N+](=O)[O-])cc2)cc1OCc1ccccc1` (stereo unspecified) registered a composite z-score of 1.43.

On to `Cc1ccc(S[C@]2(C(=O)NCc3ccccc3)CC(=O)N(Cc3ccccc3)[C@@H]2c2ccc(CO)cc2)cc1`, for which the composite z-score was -0.202.

Regarding `C=C(COC)/C(=C/C[C@H](OC(=O)c1ccncc1)c1cccc(OCCO)c1)c1cc(C(=O)OC)ccc1OC`, the composite z-score turned out to be 0.176.

As to `COC(=O)[C@@]1(Cc2ccccc2)[C@H]2c3cc(C(=O)N(C)C)n(Cc4cc(C)n(C)n4)c3C[C@H]2CN1C(=O)c1ccccc1`, the composite z-score was found to be 0.0704.

The molecule `COC(=O)[C@@]1(Cc2ccccc2N=[N+]=[N-])COC(c2ccc(OCCCO)cc2)=N1` yielded a composite z-score of 0.193.

On to `CN1CCC(CCCO)=CC1c1ccc(CN2CCCC2)cc1` (stereo unspecified), for which the composite z-score is 0.958.

Molecule `CC(=CC1CCCCC1)[C@@H](NC(=O)c1ccc(C(F)(F)F)cc1)c1ccc(-c2ccccc2)cc1` came in with a composite z-score of -0.239.
